This is one part of a sample in which hits are shown more often than they occur.
D1 allo mod: allosteric modulators of human D1 dopamine receptor; B-score at 10 µM; HEK293 D1, CRE-luciferase, dopamine EC30 potentiation; actives deviate in either direction; P21728; 5.9% of 58,000 active;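 active means luminescence count or its row- and column-corrected plate score outside the 99.7% band of the plate's sample wells, on either side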
PKA inh: blocks human protein kinase A activity | P17612 | PKA Kemptide phosphorylation, Kinase-Glo ATP luminescence | inhibition, % at 6 µM | 0.1% of 65,000 active;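 active means inhibition above the screen-wide mean inhibition plus 3 SD, cut at about 21% in these data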
DAT uptake mod: modulates human dopamine transporter uptake under cocaine; 1.3% of 110,000 active; B-score at 10 µM; Q01959; LLC-PK1 hDAT cells, [14C]-dopamine uptake with cocaine IC80; actives deviate in either direction; AID 449768;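 active means Z score or B-score, a plate-position-corrected score, falls beyond the plate's 99.7% confidence bounds, in either direction; inactive means both scores lie inside the 99.7% bounds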;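 further: scored against the spread of the other compound wells on the same plate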
ROCK2 blocker: ROCK2 (human) kinase inhibition; inhibition, % at 6 µM; AID 604; O75116; purified ROCK2, Kinase-Glo ATP depletion luminescence; 0.35% of 60,000 active;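 active means inhibition above the screen-wide mean inhibition plus 3 SD, cut at about 18% in these data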;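 further: plate controls were DMSO wells for no effect and Y-27632 control wells after no-enzyme background subtraction for full effect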
JNK3 blocker: JNK3 (human) kinase inhibition; inhibition, % at 8 µM; 0.61% of 60,000 active; purified JNK3 kinase activity, HTS; P53779; in the data active means inhibition above about 17%;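 further: 0% = DMSO and 100% = reference inhibitor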
Target sequence (P53779 whole entry, looked up): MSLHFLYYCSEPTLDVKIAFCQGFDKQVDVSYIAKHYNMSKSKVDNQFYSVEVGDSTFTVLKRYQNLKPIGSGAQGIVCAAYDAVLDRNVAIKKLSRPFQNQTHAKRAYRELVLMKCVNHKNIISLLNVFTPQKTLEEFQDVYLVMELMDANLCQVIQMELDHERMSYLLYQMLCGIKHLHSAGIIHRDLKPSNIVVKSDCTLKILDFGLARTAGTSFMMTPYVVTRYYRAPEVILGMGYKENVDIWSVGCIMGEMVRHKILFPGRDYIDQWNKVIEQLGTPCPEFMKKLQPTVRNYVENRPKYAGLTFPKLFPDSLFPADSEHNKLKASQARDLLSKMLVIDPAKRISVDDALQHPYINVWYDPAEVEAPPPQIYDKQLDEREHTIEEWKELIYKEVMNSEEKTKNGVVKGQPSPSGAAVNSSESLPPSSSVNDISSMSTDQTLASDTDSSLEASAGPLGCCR
D1 PAM confirm: confirmation of human D1 dopamine receptor allosteric modulators | AID 642 | luminescence at 10 µM | HEK293 D1 CRE-luciferase, dopamine EC30 potentiation; stronger effect = higher value | shares compounds with D1 allo mod | 88% of 2,200 active;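 active means luminescence in either of two replicates above the same-plate mean plus 3 SD of the low-dose dopamine control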
D1 no dopamine: activates D1 CRE-luciferase signal without dopamine present; shares compounds with D1 allo mod; HEK293 D1 CRE-luciferase, luminescence, no dopamine; stronger effect = higher value; luminescence at 10 µM; 0.8% of 1,900 active; in the data active means luminescence above about 3900
Isoprot counter: counter-screen for D1 modulators: isoproterenol response in HEK293 cells; shares compounds with D1 allo mod; HEK293 D1 CRE-luciferase, isoproterenol EC30 counter-screen; calls only at 10 µM; 63% of 2,200 active; AID 647;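 active means luminescence in either replicate above plate mean of wells with a partly effective reference agonist dose plus 3 SD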;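 further: isoproterenol raises cAMP through native beta-adrenoceptor Gs so signal bypasses D1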
Starred values were filed as active, the others as inactive; i = inactive; · = no result given; + = active, no number.

SMILES | D1 allo mod | PKA inh | DAT uptake mod | ROCK2 blocker | JNK3 blocker | D1 PAM confirm | D1 no dopamine | Isoprot counter
COC(=O)c1ccccc1NC(=O)NCc1ccc2c(c1)OCO2 | 1 | -4 | -0.021 | -2 | 7 | · | · | ·
CCNc1nc(N2CCOCC2)nc(N(c2ccccc2)c2ccccc2)n1 | 0.35 | 3 | 0.34 | 2 | 0 | · | · | ·
COc1ccc(Cn2c(N)c(C#N)c3nc4ccccc4nc32)cc1OC | 5.1* | 6 | 0.65 | 4 | -1 | 11232* | 1656 | +
Cc1ccc(S(=O)(=O)N2CCOCC2)cc1C(=O)N1c2ccccc2Sc2ccccc21 | · | · | 0.14 | · | · | · | · | ·
Cc1nnsc1C(=O)Nc1cc(Cl)ccc1Cl | · | · | -1.2 | · | · | · | · | ·
O=C(CSc1nnc(-c2ccccn2)n1Cc1ccccc1)N1CCCC1 | -0.21 | 6 | -0.39 | 0 | 3 | · | · | ·
CCn1ncc2c1C(=O)NC1c3ccccc3C(=O)N21 (configuration not stated) | 17* | -4 | -0.72 | 4 | 11 | 21460* | · | +
CCOC(=O)c1cc(-c2ccc(N)cc2)sc1N | 10* | 6 | 0.19 | 5 | -17 | 21552* | 1580 | +
CSC1=NC(NCCCO)c2c(sc3c2CC(C)(C)OC3)N1 (configuration not stated) | 3.9* | 10 | 0.41 | 8 | 7 | 11400* | 1504 | i
CCOC(=O)c1c(NC(C)=O)sc2c1CCC(C=NCCCN(CC)CC)=C2Sc1ccccc1 | · | · | 1.9 | · | · | · | · | ·
O=C(c1cccc(F)c1)N1CCc2ccccc2C1 | 4.6* | 4 | -0.71 | 8 | 2 | 9556* | 12280* | i
O=C1N/C(=N/c2ccccn2)SC1Cc1ccccc1 (configuration not stated) | 4.5* | 2 | 0.0057 | -2 | -4 | 9704* | 1888 | i
Cc1ccc(C(=O)N/C(=C\c2ccco2)C(=O)NCCCn2ccnc2)cc1C | · | · | 0.64 | · | · | · | · | ·
O=C(CSc1ncn[nH]1)Nc1ccccc1Sc1ccc(Cl)cc1 | · | · | -0.57 | · | · | · | · | ·
CCN(CC)C(=O)CC(c1ccc(N(C)C)cc1)c1c(OC)cc(OC)c2ccc(=O)oc12 (configuration not stated) | · | · | 0.95 | · | · | · | · | ·
Nc1cccc(Nc2nc(OC(C(F)(F)F)C(F)(F)F)nc(OC(C(F)(F)F)C(F)(F)F)n2)c1 | · | · | 0.2 | · | · | · | · | ·
Cc1ccn2cc(C(=O)Nc3ccccc3N3CCOCC3)nc2c1 | -1.6 | 5 | -0.013 | -4 | 10 | · | · | ·
COc1ccc(-c2nc(-c3cccs3)c(-c3cccs3)[nH]2)cc1O | 2.8* | -13 | 2 | -2 | -1 | 7608 | 1828 | i
CCOC(=O)c1oc2ccccc2c1CN1CCN(c2ccccc2)CC1 | -0.32 | 4 | -0.74 | 6 | -1 | · | · | ·
Cc1ccc(-n2nc3c(c2NC(=O)c2ccc(Br)o2)CSC3)c(C)c1 | 4.8* | -4 | -0.49 | · | · | 5856 | 1520 | i
CCOCCCNC(=O)CN(Cc1ccc(Cl)cc1)S(C)(=O)=O | 0.43 | 5 | -0.085 | 8 | -2 | · | · | ·
CC(=O)N1CCc2cc(S(=O)(=O)CCC(=O)N3CCN(C(=O)c4ccco4)CC3)ccc21 | 0.016 | 9 | -0.15 | 5 | 5 | · | · | ·
Cc1ccc(C2CC(c3cccs3)=NN2C(=O)c2ccc(Br)o2)cc1 (configuration not stated) | · | · | -0.63 | · | · | · | · | ·
O=C(c1cccn2c(=O)c3cc(Cl)ccc3nc12)N1CCN(Cc2ccc3c(c2)OCO3)CC1 | 3* | 6 | · | · | · | 6868* | 1600 | i
CCOc1ccc(C(=O)Nc2nncs2)cc1OCC | 10* | 7 | -0.44 | 0 | 0 | 18420* | 1592 | +
SMILES | D1 allo mod | PKA inh | DAT uptake mod | ROCK2 blocker | JNK3 blocker | D1 PAM confirm | D1 no dopamine | Isoprot counter
Clc1ccc(OCc2nnc3n2N=C(c2ccc4c(c2)OCCO4)CS3)c(Cl)c1 | 4* | 3 | -0.31 | 1 | -4 | 9040* | 1568 | +
COc1c(F)c(F)c(C(=O)Nc2ccc(N3CCN(C(C)=O)CC3)c(Cl)c2)c(F)c1F | · | · | -1.1 | · | · | · | · | ·
CC(NS(=O)(=O)c1ccc(Cl)cc1)C(=O)NCc1ccco1 (configuration not stated) | · | · | -0.43 | · | · | · | · | ·
CCc1nc2ccccc2c(C(=O)OC2CCOC2=O)c1C (configuration not stated) | 5.4* | 8 | 0.047 | 5 | 2 | 11292* | 1608 | +
CCOC(=O)N1CCN(S(=O)(=O)c2ccc3c(c2)CCN3C(=O)C2CCC2)CC1 | 3.3* | 7 | 0.89 | 4 | 2 | 7472* | 1692 | i
COC(=O)c1ccc(-c2nc(O)c3cnccn23)cc1 | -0.66 | 6 | 0.27 | 6 | -3 | · | · | ·
COc1cc(Cl)c(C)cc1NC(=O)COc1ccccc1[N+](=O)[O-] | · | · | -0.85 | · | · | · | · | ·
CCc1cccc2c(C#N)cn(CC(=O)NCCOC)c12 | 3* | -3 | -0.59 | 1 | 5 | 4856 | 1524 | i
COc1cccc(C2=CC(c3cccc(OC)c3OC)n3nnnc3N2)c1 (configuration not stated) | 2 | 2 | -1.5 | 2 | 0 | · | · | ·
CC1(C)CC(=O)C(C=NCCN2CCN(C(=S)Nc3ccc(F)cc3)CC2)=C(O)C1 | · | · | 0.13 | · | · | · | · | ·
O=C(CCNS(=O)(=O)c1ccc2c(c1)CCC(=O)N2)NCc1ccc2c(c1)OCO2 | 2.9* | 10 | -1.6 | 4 | 2 | 6928* | 1720 | i
CC(=O)C(C)Oc1ccc2c3c(c(=O)oc2c1)CCCC3 (configuration not stated) | 7.8* | 9 | 0.83 | 4 | 4 | 8432* | · | +
CCOc1ccc(Nc2oc(-c3ccco3)nc2C#N)cc1 | 4* | 4 | 0.029 | 3 | -1 | 19668* | 1436 | +
CCn1c(Sc2nc(C)nc3scc(-c4cccs4)c23)n[nH]c1=O | 8.1* | 10 | 3 | 2 | 3 | 15492* | 1856 | +
C=CCn1c(SCC(=O)N2CCOCC2)nc2sc3c(c2c1=O)CCCC3 | 3.4* | 4 | 3.1* | 8 | 0 | 7424* | 1576 | +
CC(=O)OCC1OC(c2ccccc2)C(OC(C)=O)C(OC(C)=O)C1OC(C)=O (configuration not stated) | 3.1* | 0 | -0.11 | 0 | 4 | 9036* | 1700 | i
CSc1cc(-c2ccc(Cl)cc2)c(C(=O)N2CCCC2)s1 | · | · | 0.97 | · | · | · | · | ·
Clc1ccccc1Nc1c2c(nc3ncnn13)CCC2 | 2 | -1 | -0.8 | 1 | -5 | · | · | ·
CCc1ccc2oc(=O)cc(CN3CCC(C)CC3)c2c1 | 5.9* | -1 | 0.023 | 3 | 3 | 10276* | 1600 | +
COc1ccc2c(Cl)c(C(=O)NN)sc2c1 | · | · | 0.86 | · | · | · | · | ·
CC(C)OC(=O)[C@H]1[C@H](c2ccc(Cl)cc2)[C@@](C#N)(C(N)=O)[C@@H]2C=CC(C(N)=O)=CN21 | · | 0 | 0.36 | 9 | -1 | · | · | ·
CCC1C(C#N)=C(N)OC2=C1C(=O)CC(C)(C)C2 (configuration not stated) | 0.079 | 7 | 0.043 | 7 | -4 | · | · | ·
N[C@H]1CONC1=O | · | · | -1.6 | · | · | · | · | ·
